Data reported in PubChem BioAssay (NCATS).
Inconclusive results are not listed. For some assays here: Measured potencies and affinities stand elsewhere. Calls of active or inactive are those of the source.

Assays:
[1] = Ebola virus entry assay, green fluorescence channel
[2] = Ebola virus entry assay, blue channel fluorescence
[3] = Ebola virus entry assay, green fluorescence channel; remark: listed apart in the source
[4] = Ebola virus entry assay, ratio channel readout
[5] = Ebola virus entry assay, blue channel fluorescence; remark: listed apart in the source
[6] = Ebola virus entry assay, ratio channel
[7] = Ebola virus entry assay, reporter ratio channel; AC50: Channel type: primary unless noted; outcome: Channel type: primary unless noted
[8] = qHTS Assay for Identifying Gametocytocidal Compounds (AID 743244; active = well fitted curve in the direction sought with a large enough effect;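 also: % is scaled to controls: 0 for no effect and ±100 for the full control effect; actives lower the fluorescent signal which means gametocytes are killed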); conditions: P. falciparum 3D7 stage III-V gametocytes, alamarBlue, 72 h; max response: active compounds read low
Procedure, shortened: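 P. falciparum 3D7 stage III–V gametocytes (20,000 cells/well) were exposed to compounds for 72 h at 37 °C, 5% CO2. AlamarBlue was then added for 24 h; decreased resorufin fluorescence (Ex 525/Em 598 nm) indicated loss of viability.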

[9] = Ebola virus entry assay, green channel fluorescence
[10] = Ebola virus entry assay, blue channel fluorescence; remark: listed apart in the source
[11] = Ebola virus entry assay, blue channel (ratio component)
For efficacy in this document: 0% is about no effect.

CN1CCN(C(c2ccccc2)c2ccccc2)CC1
inactive: efficacy [1] 84.8% | outcome [2] | outcome [3] | outcome [4]
active: AC50 [5] 28.2 µM | AC50 [6] 22.4 µM | AC50 [7] 22.4 µM

CCN(CC)CCN1C(=O)CN=C(c2ccccc2F)c2cc(Cl)ccc21
inactive: max response [8] 9.52% | efficacy [1] 47.1% | outcome [2] | outcome [3] | outcome [4] | outcome [6]
active: AC50 [5] 35.5 µM | AC50 [7] 39.8 µM

COc1cc(NC(C)CCCN)c2ncccc2c1 (stereo not drawn)
inactive: efficacy [1] -153% | outcome [2] | outcome [3] | outcome [4]
active: AC50 [5] 5.01 µM | AC50 [6] 3.55 µM | AC50 [7] 3.55 µM

O=C1Cc2cc(CCN3CCN(c4nsc5ccccc45)CC3)c(Cl)cc2N1
inactive: efficacy [1] 34% | outcome [2] | outcome [3] | outcome [4]
active: AC50 [5] 22.4 µM | AC50 [6] 17.8 µM | AC50 [7] 17.8 µM

NC12CC3CC(CC(C3)C1)C2
inactive: efficacy [1] 15% | outcome [2] | outcome [3] | outcome [4] | outcome [5] | outcome [9] | outcome [10] | outcome [7] | outcome [11]

Cc1nc2n(c(=O)c1CCN1CCC(c3noc4cc(F)ccc34)CC1)CCC[C@H]2O
inactive: efficacy [1] 18.4% | outcome [2] | outcome [3] | outcome [4] | outcome [5] | outcome [9] | outcome [10] | outcome [7] | outcome [11]

C[N+]1(C)CCC(OC(=O)C(O)(c2ccccc2)C2CCCC2)C1 (stereo not drawn)
inactive: efficacy [1] 28.8% | outcome [2] | outcome [3] | outcome [4] | outcome [5] | outcome [9] | outcome [10] | outcome [7] | outcome [11]

CCN(C(C)=O)c1cccc(-c2ccnc3c(C#N)cnn23)c1
inactive: max response [8] 4.87% | efficacy [1] 22.6% | outcome [2] | outcome [3] | outcome [4] | outcome [5] | outcome [9] | outcome [10] | outcome [7] | outcome [11]

C=C1C[C@@H]2[C@H](CC[C@]3(C)C(=O)CC[C@@H]23)[C@@]2(C)C=CC(=O)C=C12
active: AC50 [5] 28.2 µM | AC50 [6] 25.1 µM | AC50 [7] 25.1 µM
inactive: max response [8] -0.643% | efficacy [1] 112% | outcome [2] | outcome [3] | outcome [4]

O=C(NCCN1CCOCC1)c1ccc(Cl)cc1
inactive: efficacy [1] -15.2% | outcome [2] | outcome [3] | outcome [4] | outcome [5] | outcome [9] | outcome [10] | outcome [7] | outcome [11]

COc1ccc(Cl)cc1C(=O)NCCc1ccc(S(=O)(=O)NC(=O)NC2CCCCC2)cc1
inactive: efficacy [1] 15.6% | outcome [2] | outcome [3] | outcome [4] | outcome [5] | outcome [9] | outcome [10] | outcome [7] | outcome [11]

COc1ccccc1Oc1c(NS(=O)(=O)c2ccc(C(C)(C)C)cc2)nc(-c2ncccn2)nc1OCCO
inactive: efficacy [1] -15.4% | outcome [2] | outcome [3] | outcome [4] | outcome [5] | outcome [9] | outcome [10] | outcome [7] | outcome [11]

O=C(C1CCCCC1)N1CC(=O)N2CCc3ccccc3C2C1 (stereo not drawn)
inactive: efficacy [1] 43.7% | outcome [2] | outcome [3] | outcome [4] | outcome [5] | outcome [9] | outcome [10] | outcome [7] | outcome [11]

CC(=O)OCC(CCn1cnc2cnc(N)nc21)COC(C)=O
inactive: efficacy [1] 17.3% | outcome [2] | outcome [3] | outcome [4] | outcome [5] | outcome [9] | outcome [10] | outcome [7] | outcome [11]

CC(C)n1c(/C=C/[C@@H](O)C[C@@H](O)CC(=O)O)c(-c2ccc(F)cc2)c2ccccc21
inactive: efficacy [1] 14.5% | outcome [2] | outcome [3] | outcome [4] | outcome [5] | outcome [9] | outcome [10] | outcome [7] | outcome [11]

NNCCc1ccccc1
inactive: efficacy [1] -18.8% | outcome [2] | outcome [3] | outcome [4] | outcome [5] | outcome [9] | outcome [10] | outcome [7] | outcome [11]

CC[C@@H](CO)NCCN[C@@H](CC)CO
inactive: efficacy [1] -17.1% | outcome [2] | outcome [3] | outcome [4] | outcome [5] | outcome [9] | outcome [10] | outcome [7] | outcome [11]

CC1=C(C(=O)O)N2C(=O)[C@@H](NC(=O)[C@H](N)c3ccccc3)[C@H]2SC1
inactive: efficacy [1] 11.4% | outcome [2] | outcome [3] | outcome [4] | outcome [5] | outcome [9] | outcome [10] | outcome [7] | outcome [11]

C[C@@H](c1ncncc1F)C(O)(Cn1cncn1)c1ccc(F)cc1F (stereo partly drawn)
inactive: efficacy [1] -14.3% | outcome [2] | outcome [3] | outcome [4] | outcome [5] | outcome [9] | outcome [10] | outcome [7] | outcome [11]

OCCN1C[C@H](O)[C@@H](O)[C@H](O)[C@H]1CO
inactive: efficacy [1] -21.2% | outcome [2] | outcome [3] | outcome [4] | outcome [5] | outcome [9] | outcome [10] | outcome [7] | outcome [11]
